# Source: PubChem BioAssay AID624137 (Broad Institute, 2012)
# The campaign covered roughly 31,000 compounds. About 360 (1.2%) were called active. No rule for the calls is given here. The list comes from a sample in which actives are over-represented; it also holds similar structures and randomly drawn compounds.
# Target: DNA-binding protein inhibitor ID-4 (Homo sapiens) (UniProt P47928)
# Experiment: PubChem AID 624137;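 also: a binder raises fluorescence above local background on the spot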
# Conditions: small molecule microarray, Flag-ID4 binding, fluorescence F/B
# DNA-binding protein inhibitor ID-4 (Homo sapiens), sequence (P47928 whole entry, looked up): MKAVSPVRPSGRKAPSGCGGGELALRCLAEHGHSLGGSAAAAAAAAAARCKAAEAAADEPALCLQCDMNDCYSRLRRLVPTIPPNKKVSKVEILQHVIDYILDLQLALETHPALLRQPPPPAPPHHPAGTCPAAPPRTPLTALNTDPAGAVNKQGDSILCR
row,SMILES,outcome
1,CCC(=O)N[C@H]1CC[C@@H](CC(=O)NCc2cc(F)cc(F)c2)O[C@@H]1CO,inactive
2,COc1ccccc1-c1cnc2c(c1)C(=O)N([C@@H](C)CO)C[C@H](C)[C@H](CN(C)CC1CCOCC1)O2,inactive
3,CCCN(C)C[C@@H]1Oc2cc(-c3cccc(C#N)c3)ccc2S(=O)(=O)N([C@@H](C)CO)C[C@@H]1C,inactive
4,C[C@@H]1CN([C@@H](C)CO)C(=O)c2cc(NS(C)(=O)=O)ccc2O[C@@H](C)CCCCO[C@@H]1CN(C)C(=O)c1ccccc1,active
5,COC(=O)C[C@H]1CC[C@H](NC(=O)c2ccccc2)[C@@H](CO)O1,inactive
6,C[C@@H]1CN([C@@H](C)CO)C(=O)Cc2cc(NC(=O)Cc3ccccc3)ccc2O[C@H]1CN(C)Cc1ccc(C(=O)O)cc1,active
7,CCCC#Cc1ccc2c(c1)O[C@@H](CN(C)CCC)[C@@H](C)CN([C@H](C)CO)S2(=O)=O,inactive
8,C[C@@H]1CN([C@H](C)CO)C(=O)c2cc(C#CC3CC3)cnc2O[C@H]1CN(C)C(=O)CC1CC1,inactive
9,O=C(C[C@@H]1C[C@H]2c3cc(NC(=O)C4CCOCC4)ccc3O[C@H]2[C@H](CO)O1)NCc1ccc2c(c1)OCO2,inactive
10,CN1CCN(C(=O)C[C@H]2CC[C@@H](NC(=O)c3ccc4c(c3)OCO4)[C@H](CO)O2)CC1,inactive
11,CCCN(C)C[C@@H]1Oc2cc(-c3ccc(C)cc3)ccc2S(=O)(=O)N([C@@H](C)CO)C[C@H]1C,inactive
12,CCCN(C)C[C@@H]1Oc2cc(C#CC3CCCCC3)ccc2S(=O)(=O)N([C@@H](C)CO)C[C@@H]1C,inactive
13,C[C@H](CO)N1C[C@H](C)[C@H](CN(C)C(=O)C2CC2)OCc2ccccc2-c2ccccc2C1=O,inactive
14,Cc1ccc(-c2cnc3c(c2)C(=O)N([C@H](C)CO)C[C@@H](C)[C@@H](CN(C)C(=O)CN(C)C)O3)cc1,inactive
15,CN(C)c1ccc(NC(=O)CN(C)S(=O)(=O)c2ccc(Br)cc2)cc1,inactive
16,COc1cccc(S(=O)(=O)N[C@H]2C=C[C@H](CC(=O)NC3Cc4ccccc4C3)O[C@H]2CO)c1,inactive
17,COc1ccc(CNC(=O)C[C@@H]2C=C[C@@H](NC(=O)c3ccc4c(c3)OCO4)[C@@H](CO)O2)cc1,inactive
18,O=C(C[C@H]1C=C[C@@H](NC(=O)CC2CC2)[C@H](CO)O1)NCc1ccc(-c2ccccc2)cc1,inactive
19,O=C(C[C@H]1CC[C@H](NC(=O)C2CCC2)[C@@H](CO)O1)NCCCN1CCOCC1,inactive
20,CCCN(C)C[C@@H]1Oc2ncc(C#CC3CC3)cc2C(=O)N([C@H](C)CO)C[C@H]1C,inactive
21,O=C(C[C@H]1C=C[C@H](NS(=O)(=O)c2ccc(F)cc2)[C@H](CO)O1)NCc1ccncn1,inactive
22,CC(=O)N[C@@H]1C=C[C@H](CC(=O)NCC2CCCCC2)O[C@H]1CO,inactive
23,CCNC(=O)C[C@@H]1CC[C@H](NC(=O)C2CCC2)[C@@H](CO)O1,inactive
24,CO[C@@H]1CN(C)C(=O)c2ccc(NC(=O)C3CC3)cc2OC[C@@H](C)N(CC2CCOCC2)C[C@H]1C,inactive
25,C[C@@H]1CN([C@H](C)CO)C(=O)Cc2cc(NC(=O)Nc3ccc(F)cc3)ccc2O[C@@H]1CN(C)Cc1ccc2c(c1)OCO2,inactive
26,CC(=O)N(C)C[C@@H]1Oc2cc(-c3ccncc3)ccc2S(=O)(=O)N([C@@H](C)CO)C[C@H]1C,inactive

row,SMILES,outcome
1,CNC[C@@H]1Oc2cc(C#CC3CCCC3)ccc2S(=O)(=O)N([C@@H](C)CO)C[C@@H]1C,inactive
2,COC(=O)C[C@@H]1C[C@H]2c3cc(NC(=O)NC4CCCC4)ccc3O[C@H]2[C@H](CO)O1,inactive
3,C/C=C/c1cnc2c(c1)C(=O)N([C@@H](C)CO)C[C@@H](C)[C@@H](CN(C)S(=O)(=O)c1ccccc1F)O2,inactive
4,CO[C@@H](CN(C)C(=O)c1cnccn1)[C@@H](C)CN([C@@H](C)CO)S(=O)(=O)c1ccc(F)cc1,inactive
5,C[C@@H]1CN([C@@H](C)CO)S(=O)(=O)c2ccc(C#CCN(C)C)cc2O[C@@H]1CN(C)CC1CC1,inactive
6,CC(C)C#Cc1cnc2c(c1)C(=O)N([C@@H](C)CO)C[C@@H](C)[C@@H](CN(C)C(=O)c1cccc(F)c1)O2,inactive
7,CC(C)NC(=O)N(C)C[C@H]1Oc2ncc(C#CC3CC3)cc2C(=O)N([C@H](C)CO)C[C@@H]1C,inactive
8,COC(=O)Cc1csc(Nc2c(C)n(C)n(-c3ccccc3)c2=O)n1,inactive
9,CC(=O)Nc1sccc1C(=O)NCc1ccco1,inactive
10,O=C(C[C@@H]1CC[C@@H](NS(=O)(=O)c2ccc(F)cc2)[C@H](CO)O1)NCc1ccc(Cl)c(Cl)c1,inactive
11,C[C@H](CO)N1C[C@H](C)[C@H](CN(C)CC2CCCC2)Oc2ncc(-c3ccc(F)cc3)cc2C1=O,inactive
12,C[C@H]1CN([C@@H](C)CO)C(=O)c2ccccc2-c2ccccc2CO[C@@H]1CN(C)C(=O)CCN(C)C,inactive
13,CC(C)NC(=O)N(C)C[C@@H]1Oc2c(cccc2N(C)C)C(=O)N([C@H](C)CO)C[C@@H]1C,inactive
14,O=C(C[C@@H]1CC[C@H](NC(=O)C2CCC2)[C@@H](CO)O1)NC1CCCCC1,inactive
15,C[C@H](CO)N1C[C@H](C)[C@@H](CN(C)Cc2ccccn2)Oc2ncc(C3=CCCC3)cc2C1=O,inactive
16,C[C@@H]1CN([C@@H](C)CO)C(=O)c2cc(C3=CCCC3)cnc2O[C@H]1CN(C)Cc1ccccc1F,inactive
17,CO[C@H](CN(C)S(=O)(=O)c1ccc(C)cc1)[C@@H](C)CN(Cc1ccccc1Cl)[C@@H](C)CO,inactive
18,C[C@@H]1CN([C@H](C)CO)C(=O)c2cc(C#CC3CCCC3)cnc2O[C@H]1CN(C)S(C)(=O)=O,inactive
19,O=C(O)/C(=C/C(=O)c1ccc(F)cc1)Nc1ccc2[nH]c(=O)[nH]c2c1,inactive
20,C[C@H]1CN([C@@H](C)CO)C(=O)c2cc(C3=CCCC3)cnc2O[C@@H]1CN(C)Cc1cccnc1,inactive
21,Cc1cccc(NC(=O)CSc2nnc(-c3ccccc3)n2C2CCCCC2)c1C,inactive
22,CC(C)C#Cc1ccc2c(c1)O[C@H](CN(C)Cc1ccccc1)[C@H](C)CN([C@@H](C)CO)S2(=O)=O,inactive
23,C[C@@H]1CN([C@@H](C)CO)C(=O)c2cc(/C=C/c3ccccc3)cnc2O[C@@H]1CN(C)C(=O)CN(C)C,inactive
24,C[C@@H]1CN([C@H](C)CO)S(=O)(=O)c2ccc(-c3ccccc3)cc2O[C@@H]1CN(C)CC1CC1,inactive
25,O=C(CSc1nc(O)cc(=O)n1-c1ccccc1F)Nc1ccc(Cl)cc1Cl,inactive
26,C[C@H](CO)N1C[C@H](C)[C@@H](CN(C)Cc2cccnc2)Oc2ncc(/C=C/c3ccccc3)cc2C1=O,inactive

row,SMILES,outcome
1,CC(C)C#Cc1ccc2c(c1)O[C@@H](CN(C)CC1CCOCC1)[C@H](C)CN([C@H](C)CO)S2(=O)=O,inactive
2,C[C@@H]1CN([C@@H](C)CO)C(=O)Cc2cc(NC(=O)Cc3cn(C)c4ccccc34)ccc2O[C@H]1CN(C)Cc1ccc(C(=O)O)cc1,inactive
3,C[C@H]1CN([C@@H](C)CO)C(=O)c2cc(Br)cnc2O[C@@H]1CN(C)C(=O)c1ccccc1F,inactive
4,C[C@H](CO)N1C[C@H](C)[C@H](CN(C)C)Oc2ncc(-c3ccncc3)cc2C1=O,inactive
5,CCCN(C)C[C@@H]1OCc2cnnn2CCCC(=O)N([C@H](C)CO)C[C@@H]1C,inactive
6,C[C@@H]1CN([C@@H](C)CO)S(=O)(=O)c2ccc(C3=CCCC3)cc2O[C@@H]1CN(C)Cc1ccncc1,inactive
7,C[C@H](CO)N1C[C@H](C)[C@H](CN(C)C)Oc2cc(C#Cc3ccccc3F)ccc2S1(=O)=O,inactive
8,COc1cccc(S(=O)(=O)N[C@H]2C=C[C@H](CC(=O)NC3Cc4ccccc4C3)O[C@@H]2CO)c1,inactive
9,O=C(Cc1ccccc1)N[C@H]1C=C[C@H](CC(=O)N2CCCCC2)O[C@@H]1CO,inactive
10,CC(C)c1cn(CC[C@@H]2CC[C@@H](NC(=O)C3CCC3)[C@@H](CO)O2)nn1,inactive
11,C[C@@H]1CCCCO[C@@H](CN(C)C(=O)c2ccccc2)[C@H](C)CN([C@@H](C)CO)C(=O)c2cc(NS(C)(=O)=O)ccc2O1,inactive
12,C[C@H](CO)N1C[C@H](C)[C@H](CN(C)C(=O)Nc2ccc(F)cc2)Oc2ccc(NC(=O)Cc3cn(C)c4ccccc34)cc2CC1=O,active
13,CCC(Oc1cccc(NC(=O)c2ccccc2[N+](=O)[O-])c1)C(=O)c1ccccc1 (stereo not drawn),inactive
14,CCn1c(SCC(=O)Nc2cc(Cl)c(Cl)cc2Cl)nnc1-c1ccccc1Cl,inactive
15,C[C@@H]1CN([C@@H](C)CO)C(=O)Cc2cc(NC(=O)CCC(F)(F)F)ccc2O[C@@H]1CN(C)C(=O)Nc1cccc2ccccc12,inactive
16,O=C(C[C@@H]1C=C[C@@H](NC(=O)Nc2cccc(F)c2)[C@H](CO)O1)NCC1CCCCC1,inactive
17,C[C@H](CO)N1C[C@H](C)[C@H](CN(C)CC2CC2)Oc2cc(-c3ccc(F)cc3)ccc2S1(=O)=O,inactive
18,C[C@H](CO)N1C[C@H](C)[C@@H](CN(C)C(=O)c2cnccn2)Oc2ncc(-c3ccccc3F)cc2C1=O,inactive
19,CN(C)C(=O)C[C@H]1C[C@@H]2c3cc(NC(=O)CC4CC4)ccc3O[C@@H]2[C@@H](CO)O1,inactive
20,CN(C)C(=O)C[C@H]1CC[C@@H](NC(=O)Nc2cccc(F)c2)[C@H](CO)O1,inactive
21,O=C(C[C@@H]1C=C[C@H](NC(=O)Nc2ccccc2F)[C@H](CO)O1)NCc1ccc(F)cc1,inactive
22,COc1cccc(-c2ccc3c(c2)O[C@H](CN(C)Cc2ccncc2)[C@H](C)CN([C@H](C)CO)S3(=O)=O)c1,inactive
23,C[C@@H]1CN([C@H](C)CO)C(=O)c2cc(C#CC3CC3)cnc2O[C@@H]1CN(C)Cc1ccccn1,inactive
24,CN1CCN(CC(=O)Nc2sc3c(c2C#N)CCC(C(C)(C)C)C3)CC1 (stereo not drawn),inactive
25,CCC(=O)N(C)C[C@H]1Oc2cc(/C=C/c3ccccc3)ccc2S(=O)(=O)N([C@H](C)CO)C[C@H]1C,inactive
26,C[C@@H]1CN([C@H](C)CO)C(=O)c2cc(C3=CCCC3)cnc2O[C@H]1CN(C)C,inactive
